Cl transport mod – modulators of human KCC2 chloride dependent transport | KCC2 cells, thallium flux FluoZin-2 fluorescence | B-score of Tl+ flux slope (higher = more flux/activation; lower = inhibition) at 10 µM | hit rate 2.2% among 190,000;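 active means thallium flux slope and its plate-corrected score both differing from the plate sample mean at a set confidence after two filtering rounds, in either direction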;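 further: slope of fluorescence scaled to starting intensity during 10 to 20 s after thallium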
WT yeast gro inh – growth inhibition of WT yeast, mitochondrial fusion screen. inhibition, % at 10 µM. mitochondrial fusion phenotypic screen, WT strain. hit rate 2.1% among 190,000. AID 1362; in the data active means inhibition above about 58%; tested in S. cerevisiae
m-calpain inh – blocks pig calpain II enzyme activity; AID 1236; purified calpain II, fluorogenic peptide substrate, 30 min; hit rate 0.37% among 220,000; inhibition, % at 16 µM;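 active means inhibition above about 50%, limit read from the data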
ROMK mod – human ROMK K+ channel modulation, primary screen; P48048; Tet-inducible ROMK, thallium flux fluorescence; actives lie on both sides; B-score at 10 µM; hit rate 2% among 130,000;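 active means signal ratio slope over the read window, or its plate-corrected B-score, at least 3 SD from the plate mean, either direction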;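 further: B-score of the F/F0 ratio slope over 7 to 12 s after thallium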
Target sequence (P48048 whole entry, looked up): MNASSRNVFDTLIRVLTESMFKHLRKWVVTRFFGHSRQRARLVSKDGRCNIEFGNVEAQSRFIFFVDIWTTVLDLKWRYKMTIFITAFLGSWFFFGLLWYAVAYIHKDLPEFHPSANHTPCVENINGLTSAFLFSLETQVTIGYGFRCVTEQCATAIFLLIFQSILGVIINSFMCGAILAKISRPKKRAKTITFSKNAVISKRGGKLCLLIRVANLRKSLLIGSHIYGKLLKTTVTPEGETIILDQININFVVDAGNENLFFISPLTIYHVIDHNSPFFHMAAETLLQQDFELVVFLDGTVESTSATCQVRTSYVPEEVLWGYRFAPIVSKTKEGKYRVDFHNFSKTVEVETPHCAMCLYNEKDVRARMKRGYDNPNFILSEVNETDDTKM
Lmaj promast – inhibitors of Leishmania major promastigote growth; inhibition, % at 10 µM; hit rate 9% among 200,000; Leishmania major promastigotes, resazurin fluorescence viability; in the data active means inhibition above about 50%;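 further: promastigotes grown with compound for 44 hours at 28 °C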
KCC2 sec1 – KCC2 (human) modulation, secondary assay. AID 1713. shares compounds with Cl transport mod. HEK293-KCC2, thallium flux, FluoZin2 fluorescence; stronger effect = higher value. hit rate 15% among 3,700. normalised thallium flux (F/F0 slope) at 10 µM;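 active means thallium flux slope above the same plate's solvent-only control mean plus 3 SD; inconclusive means the two replicate wells disagree; inactive means no significant difference from solvent-only control wells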
KCC2 bumet counter – thallium flux persisting under bumetanide in KCC2 cells, counter-screen secondary assay | shares compounds with Cl transport mod | HEK293-KCC2 + bumetanide/ouabain, thallium flux FluoZin2; stronger effect = higher value | normalized thallium flux at 10 µM | hit rate 49% among 3,700 | AID 1714;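 active means thallium entry rate above the same plate's blocked-transporter control wells by more than 3 SD; inconclusive means the two repeat wells disagree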;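 further: raw slope of fluorescence over initial fluorescence between 10 and 20 s after thallium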
KCC2 secondary2 – confirmation of human KCC2 transport modulators | shares compounds with Cl transport mod | HEK293-KCC2, thallium flux FluoZin2 fluorescence; actives lie on both sides; F/F0 rise rate, 10–20 s post-thallium | normalized thallium flux at 10 µM | hit rate 23% among 3,700 | AID 1715;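 active means thallium flux slope more than 3 SD above or below the plate's solvent-only control mean, mostly below; inconclusive means the two repeat wells disagreed; inactive means no significant shift from solvent-only controls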;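 further: raw slope with 0.1% DMSO as baseline and bumetanide as block control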
HEK counter1 – acts in parental HEK cells, KCC2 counter-screen; shares compounds with Cl transport mod; HEK293 parental cells, thallium flux FluoZin2, ouabain; baseline-ratio fluorescence slope, 10–20 s after thallium; thallium flux rate (normalised fluorescence) at 10 µM; hit rate 46% among 3,700; AID 1716;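 active means thallium flux rate significantly above the same plate's solvent-only control wells, beyond their mean plus 3 SD; inconclusive means the two replicate wells gave conflicting results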
KCC2 ouabain – KCC2 (human) modulation, ouabain retest | raw Tl+ flux slope (below DMSO = inhibition, above = activation) at 10 µM | HEK293-KCC2, thallium flux FluoZin2 fluorescence; bidirectional: low = inhibitor, high = activator | shares compounds with Cl transport mod | hit rate 48% among 3,700;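 active means thallium flux slope beyond 3 SD from same-plate DMSO control mean in most replicates, usually higher, sometimes lower; inconclusive means repeat tests gave conflicting results; inactive means no significant difference from controls in most replicates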;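 further: slope of initial-normalized fluorescence between seconds 10 and 20 after thallium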
HEK counter2 – counter-screen for KCC2 modulators: effect in parental HEK293 cells; shares compounds with Cl transport mod; thallium flux FluoZin-2 fluorescence slope; thallium flux slope at 10 µM; hit rate 33% among 3,700;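 active means thallium flux slope above the same plate's solvent-control mean plus 3 SD in both duplicate wells; inconclusive means duplicate wells that disagreed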;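 further: run without ouabain in cells lacking the KCC2 cotransporter; slope of fluorescence scaled to its starting value between 10 and 20 s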
Starred values were filed as active, the others as inactive. Rows were chosen to be rich in hits. Some 12% of all compounds tested hit in one or more screens of this group.

For Cc1ccc(OCC(=O)NNC(=O)C(=O)N2CCCC2)c(C)c1 the results were Cl transport mod 4.3*, WT yeast gro inh 20, m-calpain inh 18, ROMK mod -0.28, Lmaj promast -4, KCC2 sec1 0.0054, KCC2 bumet counter 0.013*, KCC2 secondary2 0.035, HEK counter1 0.013*, KCC2 ouabain inconclusive and HEK counter2 0.015*.
Screening CN1CCN(S(=O)(=O)c2cnccc2N2CCN(c3cccc(Cl)c3)CC2)CC1 returned WT yeast gro inh 16, m-calpain inh -34, ROMK mod 0.03 and Lmaj promast 32.
Cc1cccc(C(=O)NC(=S)Nc2ccc(S(=O)(=O)N(C)c3ccccc3)cc2)c1 was read as Cl transport mod 2.5*, WT yeast gro inh 41, m-calpain inh 4, Lmaj promast 100*, KCC2 sec1 0.0083, KCC2 bumet counter 0.014*, KCC2 secondary2 0.03, HEK counter1 0.0077, KCC2 ouabain 0.026* and HEK counter2 0.012*.
N/C(=N/OC(=O)c1ccc(Cl)cc1)c1ncc([N+](=O)[O-])s1 was read as Cl transport mod 1, m-calpain inh 1 and ROMK mod 0.022.
CNC(=O)C(=O)Nc1nc(C23CC4CC(CC(C4)C2)C3)cs1 was read as Cl transport mod 3.9*, WT yeast gro inh -4, m-calpain inh -39, ROMK mod -0.5, Lmaj promast 25, KCC2 sec1 0.0072, KCC2 bumet counter 0.012*, KCC2 secondary2 0.028, HEK counter1 0.013*, KCC2 ouabain inconclusive and HEK counter2 0.013*.
Screening CCOC(=O)Cc1c[nH]c(=S)[nH]c1=O returned Cl transport mod 0.41, m-calpain inh 7 and ROMK mod 0.16.
COCCNC(=O)c1cc(Br)ccc1Cl was read as Cl transport mod -4.5*, WT yeast gro inh 5, m-calpain inh -8, ROMK mod 0.17, Lmaj promast -3, KCC2 sec1 0.011, KCC2 bumet counter 0.035*, KCC2 secondary2 0.033, HEK counter1 0.019*, KCC2 ouabain 0.028 and HEK counter2 inconclusive.
Screening Cc1ccc2cc(C(c3nnnn3C(C)(C)C)N3CCCCCC3)c(=O)[nH]c2c1 (centres undefined) returned WT yeast gro inh 4, m-calpain inh -135, ROMK mod 0.46, Lmaj promast 2, KCC2 sec1 0.0091, KCC2 bumet counter 0.0068, KCC2 secondary2 0.03, HEK counter1 0.0069, KCC2 ouabain 0.025 and HEK counter2 0.011.
Screening CCc1cccc(CC)c1NC(=O)CSc1nc2ccc(N3C(=O)C4C(C3=O)[C@H]3C=C[C@@H]4C3)cc2s1 (some centres undefined) returned Cl transport mod -0.35, WT yeast gro inh 0, m-calpain inh -10 and Lmaj promast 2.
For CCc1cc2cc(C)cc(C)c2nc1SCC(=O)N1CCN(C(=O)c2ccco2)CC1 the results were Cl transport mod -0.23, WT yeast gro inh 27, m-calpain inh 37, ROMK mod 0.017 and Lmaj promast -1.
CO/N=C/C(=N\Nc1ccc(OC)cc1)C(=O)c1ccc(F)cc1 was read as Cl transport mod -0.015, WT yeast gro inh 1, m-calpain inh 6, ROMK mod 0.36 and Lmaj promast 0.
For CCN(CC)CC(=O)c1c(N)n(Cc2ccccc2)c(=O)n(C)c1=O the results were Cl transport mod 0.41, WT yeast gro inh -4, m-calpain inh -2, ROMK mod 0.68 and Lmaj promast -1.
For S=c1[nH]nc(COc2ccccc2)n1/N=C/c1ccc(Br)s1 the results were Cl transport mod 51*, WT yeast gro inh -9, m-calpain inh -12, ROMK mod 0.032, Lmaj promast -6, KCC2 sec1 inconclusive, KCC2 bumet counter 0.077*, KCC2 secondary2 0.034, HEK counter1 0.022*, KCC2 ouabain 0.027* and HEK counter2 0.026*.
Screening O=C(c1ccc(S(=O)(=O)c2cccc(Cl)c2)c([N+](=O)[O-])c1)N1CCN(c2ccccn2)CC1 returned Cl transport mod -5*, WT yeast gro inh 29, m-calpain inh 9, ROMK mod -1.5, Lmaj promast 13, KCC2 sec1 0.0058, KCC2 bumet counter 0.0046, KCC2 secondary2 0.022*, HEK counter1 0.0077, KCC2 ouabain inconclusive and HEK counter2 0.01.
COc1ccccc1/C(C)=N/NC(=S)NCc1ccccc1 was read as Cl transport mod 6.9*, WT yeast gro inh 65*, m-calpain inh 1, ROMK mod -0.43, Lmaj promast 3, KCC2 sec1 0.0067, KCC2 bumet counter 0.015*, KCC2 secondary2 0.031, HEK counter1 0.015*, KCC2 ouabain inconclusive and HEK counter2 0.014*.
For CC(C)C(=O)N/N=C/c1ccc(OCc2ccccc2)cc1 the results were Cl transport mod -4.7*, WT yeast gro inh 2, m-calpain inh 7, Lmaj promast -4, KCC2 sec1 0.0072, KCC2 bumet counter 0.0051, KCC2 secondary2 0.03, HEK counter1 0.0073, KCC2 ouabain inconclusive and HEK counter2 0.01.
Screening Cc1cc(SCC(=O)c2cccs2)nc2c(C)cccc12 returned Cl transport mod 0.65, WT yeast gro inh -43, m-calpain inh 4 and Lmaj promast -3.
Screening Cn1c(=O)cc(SCC(=O)N2CCN(c3ccccn3)CC2)c2ccccc21 returned Cl transport mod -3.5*, WT yeast gro inh 14, m-calpain inh 1, Lmaj promast 14, KCC2 sec1 0.0076, KCC2 bumet counter 0.0067, KCC2 secondary2 0.031, HEK counter1 0.0069, KCC2 ouabain 0.018* and HEK counter2 0.0098.
COc1ccc(S(=O)(=O)Nc2ccccc2C(=O)Nc2nc(-c3ccc(F)cc3)cs2)cc1OC was read as Cl transport mod -6.2*, WT yeast gro inh 59*, m-calpain inh -76, ROMK mod -1.6, Lmaj promast 53*, KCC2 sec1 0.006*, KCC2 bumet counter 0.0057, KCC2 secondary2 0.03, HEK counter1 inconclusive, KCC2 ouabain 0.012* and HEK counter2 0.01.
For CC(C)(C)C(=O)Nc1cccc(-c2cc(-c3c(Cl)cccc3Cl)no2)c1 the results were Cl transport mod -1.3 and m-calpain inh 18.
COc1cc(C)ccc1OCCOCCOc1ccc(C)cc1[N+](=O)[O-] was read as Cl transport mod -2, WT yeast gro inh -13, m-calpain inh 6, ROMK mod -0.76 and Lmaj promast 2.
